Reference: PubChem BioAssay AID1272365 (Small Molecule Screening Facility, UW Madison, 2018)
Values joined by “and” are separate entries in the source; they are usually repeats but may differ in a detail not shown here. Equal values may be shown once. Out of some 430,000 compounds screened, about 2,600 (0.6%) were called active. Cut-off read from the data, not from the text of the source: active = inhibition mostly above about 37% (no sharp cut-off); inactive = mostly below about 20%. The sample as a whole holds a higher share of actives than the screen did.

Tested on: PriA–SSB C-terminal tail interaction (Klebsiella pneumoniae)
Assay: inhibitors of Klebsiella pneumoniae PriA binding to SSB C-terminal tail, primary screen, biochemical, AlphaScreen (AID 1272365);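 for inhibition: plate controls were negative control peptide for no effect and reference peptide for full effect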
Conditions: AlphaScreen SSBct-PriA binding, biotinylated peptide; at 33 µM, stronger effect = higher value

Row | Structure (SMILES) | inhibition
1 | CCOc1cc(-c2nnc(NC(=O)c3cc(Cl)ccc3Cl)o2)cc(OCC)c1OCC | 0% (inactive)
2 | CCOC(=O)CSc1nc2cc(OC)c(OC)cc2c2nc(CCn3nc(C)cc3C)nn12 | 3% (inactive)
3 | NCc1n[nH]c(=O)c2ccccc12 | -2% (inactive) and -4% (inactive)
4 | O=C(Nc1ccccc1)N1CCC(c2nnc(C3CC3)s2)CC1 | -7% (inactive)
5 | COc1cc(C(CCN2CCN(c3ccccc3)CC2)c2c(OC)cc(OC)c3ccc(=O)oc23)cc(OC)c1OC (centres undefined) | -0.54% (inactive)
6 | O=C(NNC(=O)c1ccccc1[N+](=O)[O-])Nc1ccccc1C(F)(F)F | -2.15% (inactive)
7 | CCOc1ccc(C(=O)NCCNC(=O)c2ccc(NC(C)=O)cc2)cc1OCC | -15% (inactive)
8 | COc1ccc(CCN2COc3ccc4c(c3C2)O/C(=C\c2ccco2)C4=O)cc1OC | 3% (inactive)
9 | COc1ccc(CCC(=O)NCCCn2nc(-c3ccccc3)ccc2=O)cc1 | 2% (inactive)
10 | O=C(Cc1ccc(F)cc1)NCC1(c2ccsc2)CCCC1 | -6% (inactive)
11 | O=C(Nc1nc2c(s1)CN(Cc1ccccc1)CC2)c1cc(Cl)sc1Cl | 23% (inactive)
12 | CSc1cccc(-c2nnc(NC(=O)c3ccc(Cl)s3)o2)c1 | 11% (inactive) and 4% (inactive)
13 | N#Cc1nc(-c2ccco2)oc1N1CCN(C(=O)c2ccccc2F)CC1 | 9% (inactive)
14 | CSc1ccc(C=NNC(=O)CNc2ccc3ccccc3c2)cc1 | 47.7% (active)
15 | Oc1ccc(CN2CCCCCC2)c2cccnc12 | 124% (active)
16 | CCOC(=O)c1ccc(NC(=O)CSc2nnc(-c3cccs3)n2-n2cccc2)cc1 | 0% (inactive)
17 | Cc1cc(C)c(S(=O)(=O)NCCC(=O)NCc2cccnc2)cc1N(C)S(C)(=O)=O | -9% (inactive)
18 | C=CCOc1ccc(C(O)=C2C(=O)C(=O)N(CCOC)C2c2cccnc2)cc1 (centres undefined) | 0.46% (inactive)
19 | CCOc1ccc(-c2cn(S(=O)(=O)c3cccc4nsnc34)nc2N)cc1 | 40.5% (active)
20 | O=C(Cn1c(C2CC2)nc2c(cnn2-c2ccccc2)c1=O)Nc1cccc(Cl)c1 | 2% (inactive)
21 | O=C(CN1CC(=O)Oc2ccccc21)OCC(=O)c1ccc(Cl)c(Cl)c1 | 93.6% (active)
22 | O=C(c1ccccn1)N1CC(N2C(=O)CCC2=O)C1 | -11% (inactive)
23 | CNC(=S)NN=C(C)c1cccc(C(F)(F)F)c1 | -4.78% (inactive)
24 | COc1ccccc1CCNC(=O)CSc1nnc2ccc(-c3cccnc3)nn12 | -8.11% (inactive) and 15% (inactive)

Row | Structure (SMILES) | inhibition
25 | O=[N+]([O-])c1ccc(C=NN2CCN(c3ccc(Cl)cc3)CC2)cc1 | -20.9% (inactive)
26 | CCc1ccccc1NC(=O)NCCOc1ccc2nnc(-c3cccc(F)c3)n2n1 | -4% (inactive)
27 | O=C(NCCCc1ccccc1)C(=O)NCC1OCCN1S(=O)(=O)c1ccccc1 (centres undefined) | -3.21% (inactive)
28 | O=C(CCN1CCOCC1)N1N=C(c2ccccc2)CC1c1cccc([N+](=O)[O-])c1 (centres undefined) | 8% (inactive)
29 | CCOC(=O)c1ccc(NNC(C)=O)c([N+](=O)[O-])c1 | 3.85% (inactive)
30 | CC(OC(=O)CN1C(=O)COc2ccccc21)C(=O)NCc1ccc(F)cc1 (centres undefined) | 4.53% (inactive)
31 | O=C(NN=Cc1cccc2ccccc12)c1cccnc1 | -10.5% (inactive)
32 | CCOC(=O)c1c(C)n(-c2ccc(C)cc2)c2ccc(OCC(O)CNCc3ccco3)cc12 (centres undefined) | 69% (active)
33 | O=C(Nc1nc2ccccc2s1)C(=O)NC1CC1 | 3% (inactive)
34 | CC1Nc2ncnn2C(c2ccccc2)C1C(=O)Nc1ccccc1 (centres undefined) | -3% (inactive)
35 | Cc1cnc(-c2ccccn2)nc1N | 151% (active)
36 | CC(C)n1cnc2c(NCc3ccccc3)cc(OCC3CCN(C)CC3)cc21 | 53.1% (active)
37 | Cc1ccc(Nc2ccc(NCCN)nn2)nc1 | 89% (active)
38 | CCCN1CCCc2cc(CCNC(=O)C(=O)Nc3ccc(OC(F)(F)F)cc3)ccc21 | -6% (inactive)
39 | COc1ccc(OC)c(C(=O)Nc2ccc3nc(N4CCN(C)CC4)sc3c2)c1 | 6% (inactive) and -21% (inactive)
40 | CC(=O)OCC1OC(Oc2ccc(C(=O)/C=C/c3ccccc3)cc2)C(OC(C)=O)C(OC(C)=O)C1OC(C)=O (centres undefined) | 5% (inactive)
41 | O=C(NCCCn1ccnc1)c1cc(-c2ccccc2)on1 | 2.55% (inactive)
42 | Cc1ccc(C(=O)NC(=S)NCc2cccnc2)cc1 | 46.3% (active)
43 | O=C(CNc1ccc2ccccc2c1)NN=Cc1ccc(C(=O)O)cc1 | 13.8% (inactive)
44 | c1ccc(CN2CCC(N=C3NN=C(c4ccc5c(c4)OCCO5)CS3)CC2)cc1 | 49.7% (active)
45 | COc1ccc(C(=O)CSc2nccn(-c3ccc(C)cc3)c2=O)cc1 | 8% (inactive)
46 | NS(=O)(=O)c1ccc(CNC(=O)c2ccc(Cl)cc2[N+](=O)[O-])cc1 | -24.6% (inactive)
47 | Cc1cc(SCC(=O)Nc2ccc(OC(F)F)cc2)nc2ccccc12 | -2% (inactive) and -21% (inactive)
48 | CC(=O)Nc1ccc(C(=O)N2CCc3nc4ccc(Cl)cn4c(=O)c3C2)cc1 | -7% (inactive)

Row | Structure (SMILES) | inhibition
49 | COc1ccc(OC)c(Nc2nc(CC(=O)Nc3nc4ccccc4s3)cs2)c1 | 38% (active)
50 | COC(=O)Nc1nc(CC(=O)Nc2ccccc2OC)cs1 | -13% (inactive)
51 | CS(=O)(=O)c1ccccc1C(=O)N1CCN(c2ccccc2)CC1 | 0% (inactive)
52 | CN1CCN(C(=O)c2ccc(-c3ccc(Br)cc3)o2)CC1 | 39% (active) and 2.72% (inactive)
53 | O=C(NC[C@]1(O)CCc2ccccc21)c1ccccc1F | -14% (inactive)
54 | O=[N+]([O-])c1ccc(N2CCCCC2)c2cccnc12 | 46.9% (inactive)
55 | CSc1ccc(NC(=O)c2ccccc2F)nn1 | 2% (inactive)
56 | COc1cccc(Cn2cc(C(=O)c3ccccc3)c(=O)c3cc4c(cc32)OCCO4)c1 | -13% (inactive)
57 | CCc1cc(=O)[nH]c2nnc(SCC#N)n12 | -14% (inactive)
58 | O=C(CCN1C(=O)C2C3C=CC(C3)C2C1=O)Nc1ccccc1F (centres undefined) | -14.1% (inactive)
59 | O=C(c1cccs1)c1ccc(CNS(=O)(=O)CCOc2ccccc2)s1 | -4% (inactive)
60 | CS(=O)(=O)N1CCN(C(=O)c2cnn3c2OCCC3)CC1 | 6% (inactive)
61 | COC(=O)c1sccc1S(=O)(=O)N1C2CCCC1COC2 | -5% (inactive)
62 | COc1cc(NC(=O)CSc2ccc(-c3cccnc3)nn2)cc(OC)c1 | 6.7% (inactive)
63 | Cc1nnc(NC(=O)CSc2nnc(-c3ccccc3C)o2)s1 | 11% (inactive)
64 | S=c1[nH]nc(COc2ccccc2)o1 | -8% (inactive)
65 | CN1CCc2cc(C(CNC(=O)C(=O)Nc3ccccc3F)N(C)C)ccc21 (centres undefined) | 14% (inactive)
66 | O=C(c1cc2n(n1)CCCO2)N1CCN(Cc2cccnc2)CC1 | -17% (inactive)
67 | O=C(Nc1nc2c(s1)C(=O)NCCC2)c1ccc2noc(-c3ccccc3)c2c1 | -3% (inactive)
68 | O=C(NCC(O)(c1ccccc1)C(F)(F)F)C(=O)Nc1ccccc1 (centres undefined) | -3% (inactive)
69 | O=C(COc1ccccc1F)NNC(=O)c1ccc(N2CCCCC2)c([N+](=O)[O-])c1 | 13.6% (inactive)
70 | Cc1ccnc(N/C=C(/NC(=O)c2ccccc2)C(=O)N/N=C/c2ccc(Cl)cc2)n1 | inactive
71 | CCCCC[n+]1ccn(C2=C([O-])c3ccccc3C(=O)C2=NS(=O)(=O)c2ccccc2)c1 | -14.3% (inactive)
72 | O=C1/C(=C/c2cccs2)Oc2c1ccc1c2CN(Cc2ccccn2)CO1 | 101% (active)

Row | Structure (SMILES) | inhibition
73 | O=C(c1cc(-c2ccco2)nc2ccccc12)N(Cc1nnc(-c2ccc(Cl)cc2)o1)C1CC1 | 38.9% (active)
74 | O=CN1CCN(C(=O)c2ccc(Br)o2)CC1 | -5.54% (inactive)
75 | Cc1cc(OCC(=O)NC2CCN(C)CC2)ccc1[N+](=O)[O-] | -23% (inactive)
76 | CC1CCN(C(=O)Cn2c(-c3ccncc3)nc3ccccc32)CC1 | 4% (inactive)
77 | Cc1ccc(SCCC(=O)Nc2nc(-c3ccc4c(c3)OCCO4)cs2)cc1 | 8% (inactive)
78 | O=C(Cc1ccc(F)cc1)NCCn1nc(C(F)(F)F)c2c1CCCC2 | 10% (inactive)
79 | O=C(NCC1(c2ccsc2)CCCC1)Nc1cccs1 | 53% (active)
80 | O=C(Oc1cccc(Oc2ccccc2)c1)N1CCCCC1 | -33% (inactive)
81 | O=C(CSc1ccc(-c2ccccn2)nn1)Nc1ccccc1 | 90.4% (active)
82 | O=C(Cc1csc(Nc2ccc(OC(F)(F)F)cc2)n1)NCc1ccco1 | -4% (inactive)
83 | COCCNC(=O)NC[C@H]1CCCN1c1ccccc1 | 6% (inactive)
84 | COC1(CNC(=O)C2CCN(S(C)(=O)=O)CC2)CCSC1 (centres undefined) | -5% (inactive)
85 | Cc1cc(-c2nnc(NC(=O)c3ccc(C(=O)c4ccccc4)cc3)o2)nn1C | 3% (inactive)
86 | Cc1c(C(=O)Nc2nc(-c3ccccn3)cs2)cccc1[N+](=O)[O-] | 25.8% (inactive)
87 | C(#Cc1ccc2noc(-c3ccccc3)c2c1)c1ccccc1 | -6% (inactive)
88 | CC(=O)Nc1ccc(OCC(O)CN(c2ccc(C)cc2)S(C)(=O)=O)cc1 (centres undefined) | -18% (inactive)
89 | N#CC1=C(N)Oc2c(sc3ccccc23)C1c1ccco1 (centres undefined) | 2.22% (inactive)
90 | CN(C)[C@@H](CNC(=O)C(=O)Nc1ccc(F)c(Cl)c1)c1ccco1 | -17% (inactive)
91 | COc1ccc(NC(=O)NCC(c2ccc3c(c2)CCCN3C)N2CCCC2)cc1OC (centres undefined) | 25% (inactive)
92 | Cc1cc(NC(=O)CSc2nnc(-c3ccc(Cl)s3)o2)no1 | 43.9% (active) and 1% (inactive)
93 | CCN(CC)c1ccc(C=NNS(=O)(=O)c2cccc([N+](=O)[O-])c2)cc1 | 46.5% (active)
94 | Cc1nn(C)c(C)c1S(=O)(=O)NCC1CCN(c2ccccn2)CC1 | 2% (inactive)
